# NPSR antag = neuropeptide S receptor (human) antagonism, cAMP; CHO-NPSR cells, cAMP TR-FRET, antagonist mode; Potency, µM (top dose mostly 38.3 µM), for inactives: top-dose activity change, negative = inhibition, actives largely listed as inhibitors; 220,000 compounds, 1% hits; AID 1461; also: % is scaled to controls: 0 for no effect and ±100 for the full control effect; nearly all actives have a fitted effect of over 50% in size
# Target sequence (Q6W5P4 whole entry, looked up): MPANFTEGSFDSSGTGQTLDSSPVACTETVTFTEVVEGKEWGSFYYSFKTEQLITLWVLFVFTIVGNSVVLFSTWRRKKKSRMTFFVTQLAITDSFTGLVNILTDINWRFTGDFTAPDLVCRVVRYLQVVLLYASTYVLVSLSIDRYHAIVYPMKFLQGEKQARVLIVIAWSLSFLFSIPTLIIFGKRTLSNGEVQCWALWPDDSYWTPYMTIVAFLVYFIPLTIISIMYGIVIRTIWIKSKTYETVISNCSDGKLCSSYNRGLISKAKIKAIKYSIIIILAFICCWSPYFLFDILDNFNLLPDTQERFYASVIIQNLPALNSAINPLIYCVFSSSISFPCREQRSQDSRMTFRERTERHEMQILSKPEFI
# KAT2A inh = inhibitors of human GCN5L2 histone acetyltransferase. GCN5L2 HAT assay, ThioGlo1 CoA-SH fluorescence. Potency, µM (doses to about 58.9 µM), without a hit: top-dose activity change, negative = inhibition, actives largely listed as inhibitors. AID 504327. 390,000 compounds, 0.21% hits. Q92830; also: % is scaled to controls: 0 for no effect and ±100 for the full control effect
#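 qHTS, 1536-well. 20nM enzyme, pH 7.5 HEPES/EDTA/Tween-20 buffer; 15 min compound preinc., RT. Start: 75uM H3(1-25), 70uM AcCoA, 50uM ThioGlo1. Read Ex340/Em540 at t=0 (autofluorescence flag) and t=20 min.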
# IMPase Li inh = IMPase inhibition in cells with lithium potentiation | CHO-M1 cells, IP1 TR-FRET (IP-One), carbachol + lithium | Potency, µM (doses to about 59.4 µM), for inactives: at the top dose activity, negative = IMPase inhibition, most hits filed as inhibitors | 210,000 compounds, 0.35% hits | AID 1457;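 also: IP1 builds up when IMPase is blocked and the TR-FRET signal falls; plate controls were basal vehicle for no effect and high inhibitor control for full effect; nearly all actives have a fitted effect of over 50% in size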
#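 Lithium-sensitised IP1 accumulation assay; M1-expressing CHO cells treated 30 min at 37C with compound. Competitive antibody detection by time-resolved FRET followed a 10 min room-temperature lysis step.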
# Epigenetic derep = epigenetic control regulation, reporter derepression. murine LDR cells, GFP reporter derepression, 30 h. Potency, µM (series often up to 53.9 µM), for inactives: top-dose GFP activation, hits mostly activators. 280,000 compounds, 0.2% hits. AID 1865; also: % of control where 0% means no effect; nearly all actives have a fitted effect of over 60% in size
#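 Reporter derepression read as number of fluorescent GFP-positive objects, 20-120 um in size, counted by laser-scanning cytometer. Mouse LDR line with an epigenetically silenced CMV-GFP locus; compound incubation 30 h, 37 C.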
# KDM4E inh = inhibitors of human JMJD2E histone demethylase; Potency, µM (series often up to 57.1 µM), for inactives: at the top dose activity change, negative = inhibition, hits mostly inhibitors; B2RXH2; AID 2147; JMJD2E catalytic domain, FDH-coupled NADH fluorescence (FDH is formaldehyde dehydrogenase); 230,000 compounds, 1.6% hits; active = well fitted inhibition curve with a large enough effect, not every such curve was filed as active; inconclusive = small, poorly fitted or top-dose-only effect, or another doubt; inactive = no such curve, though single readings can be large or run the other way;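 also: 0% = wells with enzyme and -100% = buffer wells without enzyme; nearly all actives have a fitted effect of over 50% in size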
# Target sequence (B2RXH2 1-337 limits assumed): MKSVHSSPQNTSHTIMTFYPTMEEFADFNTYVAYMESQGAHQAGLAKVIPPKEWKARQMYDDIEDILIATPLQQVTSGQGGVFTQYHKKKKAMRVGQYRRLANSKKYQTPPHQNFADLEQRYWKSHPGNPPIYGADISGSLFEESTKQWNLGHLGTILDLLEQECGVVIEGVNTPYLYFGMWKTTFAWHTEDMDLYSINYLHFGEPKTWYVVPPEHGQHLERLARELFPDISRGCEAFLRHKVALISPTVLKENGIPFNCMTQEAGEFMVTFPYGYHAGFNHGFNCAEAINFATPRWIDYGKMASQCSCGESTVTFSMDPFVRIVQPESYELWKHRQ
# Sfp inh = Sfp phosphopantetheinyl transferase inhibition; Q9F4F7; Biochemical Sfp PPTase activity, qHTS; Potency, µM, inactives show largest response in the series, negative = inhibition, hits mostly inhibitors; 310,000 compounds, 3.5% hits; AID 1490;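 also: the enzyme is Sfp with the accession as filed and its product quenches rhodamine fluorescence; 0% = enzyme reaction without inhibitor and -100% = no enzyme wells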
#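 Buffer: 50 mM Hepes-Na pH 7.6, 10 mM MgCl2, 0.01% Nonidet P-40, 0.01% BSA. Enzyme 15 nM, pre-exposed to compound 15 min; substrates then added and fluorescence change tracked over 30 min.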
# An asterisk follows results filed as active; ? = inconclusive; / = no result shown; ! = not confirmed by another sample; [ ] = another dose, or the depositor's remark. Sampled rows, rich in hits. Any-hit rate of the full collection: about 3.6%. Unless noted, calls follow the shape of the dose curve; as a rule, active = well fitted curve in the direction sought with a large enough effect; inconclusive = small, poorly fitted or top-dose-only effect, or another doubt; inactive = no such curve, though single readings can be large; an effect the other way counts as inactive or inconclusive. Potency is read from the fitted curve at half-maximal effect.
SMILES,NPSR antag,KAT2A inh,IMPase Li inh,Epigenetic derep,KDM4E inh,Sfp inh
CCC(=O)N1N=C(c2c(O)n(CCc3ccccc3)c(=O)[nH]c2=O)CC1c1ccc(OC)c(OC)c1 (stereo unspecified),17%,-9%,/,-1%,20µM*,22%
Nc1nnnn1CCO,/,/,-5%,/,/,/
O=C(O)Cn1cc(/C=C2\C(=O)NC(=O)N(Cc3ccco3)C2=O)c2ccccc21,9%,-11%,7%,1%,?,28µM*
COc1cc(CCN)c(OC)c(OC)c1,/,/,1%,/,/,/
O=CC(Br)P(=O)(N1CCOCC1)N1CCOCC1 (stereo unspecified),38%,-17%,/,-2%,-10%,25µM*
Cn1c(=O)c2c(nc(N/N=C/c3c(O)n(-c4ccccc4)c(=S)[nH]c3=O)n2C)n(C)c1=O,3%,37%,25%,-1%,25µM*,79µM*
Cc1cccc(C)c1N,/,/,-18%,/,/,/
CC(=O)OCC1=C(C(=O)O)N2C(=O)[C@@H](N)[C@@H]2SC1,/,-3%[21.4 µM],-11%,1%[16.9 µM],?,22µM*
CC(C)c1cc2c(c(O)c1O)[C@]1(C(=O)O)CCCC(C)(C)C1CC2 (stereo partly specified),/,-6%,29%,-1%,13µM*,-108%
c1ccc(C[N+]23CN4CN(CN(C4)C2)C3)cc1,/,/,2%,/,/,/
C[C@@H]1[C@@H](C)N1C[C@H](O)Cn1ccnc1[N+](=O)[O-] (stereo partly specified),/,/,-2%,/,/,/
C/C(=N\NC(N)=O)c1c(O)n(C)c(=O)n(C)c1=O,6%,-8%,4%,0%,9%,56µM*
COc1ccc(C(=O)O[C@H]2CC[C@@]3(C)[C@H]4CC[C@H]5[C@]3(C[C@]3(O)[C@H]6CN7C[C@H](C)CC[C@H]7[C@](C)(O)[C@]6(O)[C@H](O)C[C@]53O)O[C@]24O)cc1OC,/,/,1%,/,/,/
CN[C@H]1C[C@H]2O[C@@](C)([C@H]1OC)n1c3ccccc3c3c4c(c5c6ccccc6n2c5c31)C(=O)NC4,6.3µM*,-19%,5%,6%,?,-13%
CC1=NN(c2ccccc2)C(=O)C1/C=C1/C(=O)NC(=O)N(c2cccc(C)c2)C1=O (stereo unspecified),-10%[46.1 µM],-4%,10%[38.3 µM],-1%,-1%,-13%
COc1ccc(N2C(=O)NC(=O)/C(=C\c3ccccc3[N+](=O)[O-])C2=O)cc1,-2%,3%,4%,2%,?,40µM*
CSc1nc(N)c(N=Nc2ccc([As](=O)(O)O)cc2)c(=O)[nH]1,-15%,-9%,/,0%,-15%,2.8µM*
Oc1cc[c]([Hg][Cl])cc1,/,0.14µM*,/,/,/,0.056µM*
O=C(O)c1ccccc1-c1ccc(C=C2C(=O)N(c3ccccc3)C(=S)N(c3ccccc3)C2=O)o1,/,?,/,/,/,50µM*
COc1ccc(CCn2c(O)c(C=NCCN3CCCCC3)c(=O)[nH]c2=O)cc1OC,-8%[46.1 µM],0%,10%[38.3 µM],1%,1%,1%
O=C1NC(=O)N(c2ccc3c(c2)OCO3)C(=O)/C1=C\c1ccc(N2CCCCC2)o1,-23%,38%,27%,3%,-23%,-6%
O=[N+]([O-])c1cccc(CN2CCN(Cc3ccc(Br)cc3)CC2)c1,?,-2%,25%,-1%,25µM*,?
C[C@H](CCC(=O)O)[C@H]1CC[C@@H]2[C@H]3CC[C@H]4C[C@@H](O)CC[C@@]4(C)[C@H]3CC[C@]21C,/,?,3%,-1%[16.9 µM],-1%[25.5 µM],32%
CCOC(=O)N(c1ccccc1)P1(=S)OCC(C)O1 (stereo unspecified),-21%[46.1 µM],-5%,2%[38.3 µM],-2%,3%,8%
CS/C(N)=C(C#N)/C(C#N)=C(\N)SC,/,?,25%,2%,/,?
SMILES,NPSR antag,KAT2A inh,IMPase Li inh,Epigenetic derep,KDM4E inh,Sfp inh
CCOC(=O)c1c(-n2c(C)cc(C=C3C(=O)NC(=O)NC3=O)c2C)sc2c1CCCC2,?,-4%,13%[38.3 µM],1%,-7%,-28%
O=C1NC(=O)N(c2cccc(Br)c2)C(=O)/C1=C/c1ccsc1,-18%,-17%,-5%,1%,-20%,20µM*
CC[C@@]1(O)C(=O)OCc2c1cc1n(c2=O)Cc2cc3cc(O)ccc3nc2-1,/,?,10µM*,-1%,14%,-6%
COc1cc2c(c(OC)c1OC)-c1ccc(O)c(=O)cc1[C@@H](NC(C)=O)CC2,/,-9%,2%,0%,11µM*,-27%
CC(=O)[C@@H]1CC[C@H]2[C@@H]3CC[C@@H]4CC(=O)CC[C@]4(C)[C@H]3CC[C@]12C,/,-16%,1%,1%,/,8%
CN(CCOc1ccc(C=C2C(=O)NC(=O)NC2=O)cc1)c1ccccn1,-18%,-14%,9%,-3%,?,79µM*
CC1=C2C(=O)[C@@H]3[C@@H](CC=C4C[C@@H](O)CC[C@@]43C)[C@H]2CC[C@@]12O[C@H]1C[C@H](C)CN[C@H]1[C@@H]2C,/,/,-5%,/,/,/
Nc1nc(=S)c2ncn([C@H]3O[C@@H](CO)[C@@H](O)[C@@H]3O)c2[nH]1,/,0%[21.4 µM],-2%,0%[16.9 µM],-11%[25.5 µM],11µM*
Cc1ccc2c(CN3CC=C(c4ccccc4)CC3)cc(=O)oc2c1C,-13%[46.1 µM],-3%,/,0%,25µM*,-5%
COc1cc(OC)cc(C(=O)N2CCC(N3CCN(c4ccccc4)CC3)CC2)c1,-2%[46.1 µM],-4%,31%[38.3 µM],-2%,?,45µM*
COP(=S)(OC)Oc1nc(Cl)c(Cl)cc1Cl,/,20µM*,/,/,/,?
C=CCn1c(O)c(C(CC)=NCCc2ccccc2)c(=O)[nH]c1=O,-8%[46.1 µM],-11%,-1%[38.3 µM],-2%,6%,4%
O=c1[nH]c(O)c(/C=C2\C=NN=C2c2ccccc2)c(=O)[nH]1,-14%[46.1 µM],-12%,16%[38.3 µM],1%,-8%,50µM*
O=C(O)C(O)(c1ccc(-c2ccccc2)cc1)c1ccc(-c2ccccc2)cc1,/,/,-3%,/,/,/
CC(=O)n1cc(C=C2C(=O)NC(=O)NC2=O)c2ccccc21,/,-6%,/,/,/,22µM*
COc1ccccc1C1(O)CCN(CCCn2c3ccccc3c3ccccc32)CC1,/,0%,/,/,/,?
COCc1cc(C)c(C#N)c(=S)[nH]1,-5%[46.1 µM],-10%,-10%[38.3 µM],-1%,0%,10µM*
COc1ccc(OCCOc2cccc(C=C3C(=O)NC(=O)NC3=O)c2)cc1,/,-1%,/,/,/,-86%
CCOC(=O)CC(SP(=O)(OC)OC)C(=O)OCC (stereo unspecified),/,/,-11%,/,/,/
Cc1ccc(N2C(=O)NC(=O)/C(=C/c3ccoc3)C2=O)cc1,6%,-19%,/,0%,?,25µM*
O=C(O)[C@@H](Br)[C@H](Br)C(=O)O,/,/,-2%,/,/,/
c1ccc(C2CO2)cc1 (stereo unspecified),/,/,12%,/,/,/
CN1CCc2cc(O)c(O)cc2C1Cc1ccc(O)c(O)c1 (stereo unspecified),/,0%,/,/,/,?
CCOP1(=S)Oc2cc3c(cc2C(C(=O)OC)(C(F)(F)F)O1)OCO3 (stereo unspecified),-19%[46.1 µM],1%,37%[38.3 µM],0%,-9%,25µM*
